# Screens deposited in PubChem BioAssay by National Center for Advancing Translational Sciences (NCATS).
# The list is not random: actives were taken first. Their share in the collection is about 1.4%.
# hERG WT inh: KCNH2 (human, wildtype) channel inhibition. Q12809. U2OS, BacMam KCNH2, thallium flux FluxOr; hits give low values. activity change, % at 1.84 µM. 340,000 compounds, 0.37% hits. AID 720551;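 active = maximum activity change below -70%; inconclusive = maximum activity change between -70% and -50%; inactive = maximum activity change above -50%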; also: % is scaled to controls: 0 for no effect and ±100 for the full control effect
# Target sequence (Q12809 whole entry, looked up): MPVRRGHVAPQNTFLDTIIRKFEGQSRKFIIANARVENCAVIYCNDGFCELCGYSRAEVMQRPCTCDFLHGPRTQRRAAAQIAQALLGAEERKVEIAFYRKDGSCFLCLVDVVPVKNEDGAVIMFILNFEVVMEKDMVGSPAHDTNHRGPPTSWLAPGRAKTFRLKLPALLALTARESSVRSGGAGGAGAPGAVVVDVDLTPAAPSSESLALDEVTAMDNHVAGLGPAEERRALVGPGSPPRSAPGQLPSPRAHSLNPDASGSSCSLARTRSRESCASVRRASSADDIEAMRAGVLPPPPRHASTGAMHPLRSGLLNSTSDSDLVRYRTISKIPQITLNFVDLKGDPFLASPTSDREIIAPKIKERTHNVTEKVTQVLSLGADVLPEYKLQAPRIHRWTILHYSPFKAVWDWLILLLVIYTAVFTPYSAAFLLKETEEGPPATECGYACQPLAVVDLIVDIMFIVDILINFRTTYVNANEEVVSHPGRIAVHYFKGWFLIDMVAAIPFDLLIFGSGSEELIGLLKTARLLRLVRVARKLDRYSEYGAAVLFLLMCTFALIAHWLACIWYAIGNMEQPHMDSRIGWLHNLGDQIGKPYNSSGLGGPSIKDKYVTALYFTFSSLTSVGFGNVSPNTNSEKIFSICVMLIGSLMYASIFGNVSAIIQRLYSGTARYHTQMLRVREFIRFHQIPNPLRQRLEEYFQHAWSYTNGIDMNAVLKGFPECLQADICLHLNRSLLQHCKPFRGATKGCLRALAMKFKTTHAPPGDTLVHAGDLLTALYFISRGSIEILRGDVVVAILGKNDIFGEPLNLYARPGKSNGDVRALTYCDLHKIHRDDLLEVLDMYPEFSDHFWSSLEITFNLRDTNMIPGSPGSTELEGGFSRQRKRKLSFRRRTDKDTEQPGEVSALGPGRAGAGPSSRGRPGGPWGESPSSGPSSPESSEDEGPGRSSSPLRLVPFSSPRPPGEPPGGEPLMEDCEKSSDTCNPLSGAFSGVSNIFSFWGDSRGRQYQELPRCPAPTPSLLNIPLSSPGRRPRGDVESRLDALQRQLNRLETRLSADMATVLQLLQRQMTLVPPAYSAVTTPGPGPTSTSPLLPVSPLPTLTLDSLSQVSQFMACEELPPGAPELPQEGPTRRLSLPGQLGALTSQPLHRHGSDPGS
#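 U2OS cells transduced with wild-type KCNH2 virus are loaded with FluxOr dye for 45 min, and thallium flux is measured in kinetic reads before and after stimulation buffer. Rate constants are normalized to DMSO controls.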
# uPA generation: inhibitors of cell surface uPA generation. cell surface uPA generation assay, qHTS. Potency, µM (top dose mostly 38.3 µM), inactives show at the highest dose activity change, negative = inhibition, usual class: inhibitors. 330,000 compounds, 0.31% hits; active = well fitted inhibition curve with a large enough effect; inconclusive = small, poorly fitted or top-dose-only effect; inactive = no such curve, though single readings can be large or run the other way; tested in mouse RAW 264.7 cells; also: potency is read from the fitted curve at half-maximal effect; % is scaled to controls: 0 for no effect and ±100 for the full control effect; nearly all actives have a fitted effect of over 55% in size
# Mm-Cpn inhibitor: blocks the Methanococcus maripaludis chaperonin Mm-Cpn. purified Mm-Cpn ATPase, ADP Transcreener TR-FRET. Potency, µM (highest dose often 76.9 µM), for inactives: top-dose activity, negative = inhibition, usual class: inhibitors. 330,000 compounds, 0.031% hits; also: potency is read from the fitted curve at half-maximal effect; % is scaled to controls: 0 for no effect and ±100 for the full control effect; nearly all actives have a fitted effect of over 80% in size
#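 Compound-treated chaperonin, 25 nM final, turns over 10 uM ATP at 37°C for 30 min following a 10 min preincubation; ADP generated competes with ADP-d2 for Eu-cryptate antibody, lowering FRET.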
# KCNH2 3.1 block: blocks the human KCNH2 3.1 channel isoform. U2OS KCNH2 3.1, thallium flux FluxOr; hits give low values. activity change, % (tested at about 1.8 µM). 340,000 compounds, 0.95% hits. AID 720553;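 active = maximum activity change below -70%; inconclusive = maximum activity change from -70% to -50%; inactive = maximum activity change above -50%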;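 also: thallium influx rate constant from kinetic fluorescence after stimulation buffer; % is scaled to controls: 0 for no effect and ±100 for the full control effect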
#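 Thallium flux read-out: FluxOr dye with Red40 quencher in HBSS/HEPES, 45 min at RT. Rate constants from kinetic reads were normalized to positive and negative DMSO controls. Cells: U2OS virally expressing the 3.1 isoform.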
# p53 reactivation: re-activators of mutant p53. H1299 p53-A138V BP100-luciferase reporter, luminescence, 24 h. 320,000 compounds, 0.063% hits. Potency, µM (top dose mostly 92.2 µM), for the others: at the top dose activity change, positive = activation, most hits filed as activators. AID 504706; also: potency is read from the fitted curve at half-maximal effect; % of control where 0% means no effect; nearly all actives have a fitted effect of over 45% in size
#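 H1299 (p53-null), stable ts p53-A138V + BP100-Luc; 1000 cells/well, Opti-MEM/10% FBS; cpd 4 pt, 1:5; 24 h, 37 deg C, 5% CO2; detection reagent 10 min RT; luminescence.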
# S-ASM inh: human S-ASM enzyme inhibition. P17405. placental ASM, HMU-PC fluorogenic substrate, 60 min. Potency, µM (titrated, usually from 57.5 µM), inactives show at the highest dose activity change, negative = inhibition, hits mostly inhibitors. 340,000 compounds, 0.006% hits. AID 504937; also: potency is read from the fitted curve at half-maximal effect
#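 Steps: dispense placental human ASM, pin compound, wait 10 min at room temperature, add HMU-PC0 substrate at 9 uM final, incubate 60 min at 37 °C, add stop solution raising pH to 10, read fluorescence.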
# The depositor's hits bear a star; i = inactive; u = inconclusive; x = not tested or not shown; [ ] = remark or other dose. Unless noted, calls follow the shape of the dose curve; as a rule, active = well fitted curve in the direction sought with a large enough effect; inconclusive = small, poorly fitted or top-dose-only effect, or another doubt; inactive = no such curve, though single readings can be large; an effect the other way counts as inactive or inconclusive.
SMILES,hERG WT inh,uPA generation,Mm-Cpn inhibitor,KCNH2 3.1 block,p53 reactivation,S-ASM inh
COc1ccc(COc2cc(-c3cccc(OC)c3)nc3ccc(N)cc23)cc1,11,1.1µM*,-1%,-49,9%,i
Cc1nnc2c3ccccc3c(-c3cccs3)nn12,-4,1%,0%,-85*,-4%,-4%
COc1cccc(-c2nc(CN3CCN(C(=O)c4ccco4)CC3)c(C)o2)c1OC,-2,x,x,-90*,x,x
OC(CCCN1CCCCC1)(c1ccccc1)c1ccc(C(F)(F)F)cc1 (stereo not given),2,-3%,x,-73*,x,-5%
Cc1cc(C)c(C(=O)OCC(=O)Nc2cccc(S(=O)(=O)N3CCCCC3)c2)c(C)c1,6,8.9µM*,-2%,-12,2%,-8%
CCOc1ccc(NC(=O)Nc2cnccn2)cc1,-7,2%,1%,14,-1%,0%
CCN1/C(=C/c2ccc3cc(C)cc(C)c3[n+]2CC)Sc2cc(C)ccc21,-17,u,-5%,-15,13%,-24%
CC(C)Cn1cnc2c1c(=O)[nH]c(=O)n2Cc1ccccc1,-2,46%,1%,-82*,0%,1%
COc1cc(C(=O)NCCNc2nc3ccc(C)cc3cc2C#N)cc(OC)c1OC,13,9%,1%,0,2%,i
CCCc1cc(C(=O)N(C)CC(=O)Nc2ccc(OCC)c(OCC)c2)sc1C,2,-3%,-1%,6,-3%,-2%
COc1ccc(-c2sc(C(=O)c3ccc(Cl)cc3Cl)cc2CC(=O)O)cc1,-3,-12%,50µM*,6,-2%,79%
O=C(N/N=C/CCc1ccccc1)c1ccc(CN2c3cccc4cccc(c34)S2(=O)=O)cc1,18,11%,u,-78*,-7%,18%
COc1cc(NCCCn2ccc(NC(=O)OCc3ccccc3)nc2=O)cc(OC)c1OC,23,2%,x,-7,x,7%
CCOC(=O)c1cn(CC(=O)Nc2ccc(CC)cc2)nn1,-208*,-1%,-1%,2,-2%,-2%
S=c1[nH]nc(-c2ccc(Cl)cc2)n1Cc1ccccc1,-306*,11%,0%,4,-5%,-9%
CC(=O)CN1Cc2ccccc2/C1=N\C(=O)Nc1ccccc1,0,-2%,1%,-78*,u,6%
Fc1cccc(-c2cc3nc4c(c(NCc5ccco5)n3n2)CCCC4)c1,-10,-23%,0%,-78*,u,-20%
Cc1ccc(S(=O)(=O)Nc2ccccc2CNc2ncc(Br)cc2Br)cc1,-1,2%,0%,-94*,15%,-1%
Oc1ccc(/C=N/Nc2ccc(C(F)(F)F)cn2)c(O)c1,x,x,0%,x,11µM*,x
Cc1ccc2[nH]c(CN3CCN(C)C(CCO)C3)c(C)c2c1 (stereo not given),-2,9%,0%,24,x,6%
CCCCn1nc(C(=O)N(CC(C)C)c2c(N)n(CCCC)c(=O)[nH]c2=O)c2ccccc2c1=O,-7,4%,-4%,9,3%,4%
COc1ccc([C@]23Cc4cc(OC)c(OC)cc4C(O2)c2c(cc(C)oc2=O)O3)cc1,x,x,1%[15.4 µM],x,x,x
CCOCCCN(C)C1CCN(C(=O)c2oc3ccccc3c2NC(=O)Cc2ccc([N+](=O)[O-])cc2)CC1,-102*,-8%,1%,-100*,u,-2%
CCOc1ccc(CNC(=O)C2Cc3cc(S(=O)(=O)N4CCCC4)ccc3N2C(C)=O)cc1 (stereo not given),15,1%,4%,3,9%,-1%
COc1ccc(CCNC(=O)C2CCN(S(=O)(=O)N3CCC4(CC3)OCCO4)CC2)cc1OC,-4,1%,1%,-3,4%,-1%
CNc1nc(-c2ccccn2)nnc1-c1ccccc1,-3,-10%,3%,10,u,1%
